{
  "source": "PubChem BioAssay (EPA / NIEHS)",
  "note": "Active and inactive are the calls of the source. Rule for the calls: active = hit-call score of the fitted dose curve at least 0.9, where 1 is the maximum; inactive = score below 0.9.",
  "data": [
    {"assay": "ATG_E_Box_CIS: Attagene CIS-FACTORIAL HepG2 Assay for human Enhancer Box (E-box) (AID 2282936)", "settings": "HepG2 E-box cis-reporter transcription, actives raise or lower the signal", "method_in_brief": "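Multiplexed CIS reporter system in transiently transfected HepG2 cells measures native transcription factor activity. Reporter RNA after 24 h exposure is profiled by RT-PCR-capillary electrophoresis.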", "values": [
      {"smiles": "Cc1ccc(C(=O)O)o1", "outcome": "inactive"},
      {"smiles": "CC(C#N)(CCC(=O)O)N=NC(C)(C#N)CCC(=O)O", "note": "(stereo not drawn)", "outcome": "inactive"},
      {"smiles": "O=C(Cl)c1cccc(C(=O)Cl)c1", "outcome": "inactive"},
      {"smiles": "C=CC(=O)OCCn1c(=O)n(CCOC(=O)C=C)c(=O)n(CCOC(=O)C=C)c1=O", "AC50": "18.9 µM (active)"},
      {"smiles": "N#Cc1ccc(CC(=NNC(=O)Nc2ccc(OC(F)(F)F)cc2)c2cccc(C(F)(F)F)c2)cc1", "outcome": "inactive"},
      {"smiles": "CCCC/C=C\\CCCCCCCCCC=O", "outcome": "inactive"},
      {"smiles": "CC1(C)CCC(C)(C)c2cc(C(=O)Nc3ccc(C(=O)O)cc3)ccc21", "outcome": "inactive"},
      {"smiles": "O=c1oc(=O)c2cc3c(=O)oc(=O)c3cc12", "outcome": "inactive"},
      {"smiles": "CCCCCCCCCCCCSC", "outcome": "inactive"},
      {"smiles": "CCN(CC)CCOC(=O)c1ccc(N)cc1", "outcome": "inactive"},
      {"smiles": "NC(=O)c1ccccc1Cl", "AC50": "61.1 µM (active)"},
      {"smiles": "CCc1c(C)cc(N)c(CC)c1N", "outcome": "inactive"},
      {"smiles": "C=C(C)C1CCC(C)CC1O", "note": "(stereo not drawn)", "outcome": "inactive"},
      {"smiles": "CCOc1ccccc1OCC", "outcome": "inactive"},
      {"smiles": "CC1CCC(C(C)CS)CC1S", "note": "(stereo not drawn)", "outcome": "inactive"},
      {"smiles": "CN(C)CCCN", "outcome": "inactive"},
      {"smiles": "C=C(C)[C@@H]1CC[C@@H](C)C[C@@H]1O", "outcome": "inactive"},
      {"smiles": "O=S(=O)(O)NC1CCCCC1", "outcome": "inactive"},
      {"smiles": "CC1=CC(=O)NS(=O)(=O)O1", "outcome": "inactive"},
      {"smiles": "CC(C)CCCCCCCOC(=O)c1ccc(C(=O)OCCCCCCCC(C)C)c(C(=O)OCCCCCCCC(C)C)c1", "outcome": "inactive"},
      {"smiles": "C/C=C(\\C)C(=O)OCc1ccccc1", "outcome": "inactive"},
      {"smiles": "CC(C)C[C@H]1C(=O)N2CCC[C@H]2[C@]2(O)O[C@](NC(=O)[C@@H]3C=C4c5cccc6[nH]c(Br)c(c56)C[C@H]4N(C)C3)(C(C)C)C(=O)N12", "outcome": "inactive"},
      {"smiles": "COC(=O)c1ccc(C)cc1", "outcome": "inactive"},
      {"smiles": "C=C(C)[C@@H]1CCC2=CC(=O)C[C@@H](C)[C@]2(C)C1", "outcome": "inactive"},
      {"smiles": "CC1(C)[C@H]2CC[C@]1(C)[C@H](O)C2", "outcome": "inactive"},
      {"smiles": "CC(=O)OCCOC(C)=O", "outcome": "inactive"},
      {"smiles": "CCCCC(CC)COCCC#N", "note": "(stereo not drawn)", "outcome": "inactive"},
      {"smiles": "CCCCCCCCC", "outcome": "inactive"},
      {"smiles": "CC1CCC2CC1C2(C)C", "note": "(stereo not drawn)", "outcome": "inactive"},
      {"smiles": "CC(C)(N)CO", "outcome": "inactive"},
      {"smiles": "CCCCC(CC)COC(=O)/C=C\\C(=O)OCC(CC)CCCC", "note": "(stereo not drawn)", "outcome": "inactive"},
      {"smiles": "Nc1cccc(S(=O)(=O)c2cccc(N)c2)c1", "outcome": "inactive"},
      {"smiles": "O=c1[nH]nnc2ccccc12", "outcome": "inactive"},
      {"smiles": "C=C(C)C(=O)OCc1ccccc1", "outcome": "inactive"},
      {"smiles": "CCCCCCCCC=O", "outcome": "inactive"},
      {"smiles": "Cc1ccc(C(C)C)cc1O", "outcome": "inactive"},
      {"smiles": "C=CCOC(=O)CCC1CCCCC1", "outcome": "inactive"},
      {"smiles": "Cc1cccc(Nc2ccccc2C(=O)O)c1C", "outcome": "inactive"}
    ]}
  ]
}
